Measured values from PubChem BioAssay.
Activity calls are given as the source filed them.

What was measured:
[1] = small molecules captured by biotinylated probe aFSTL3 – biochemical, small-molecule microarray, fluorescence 635/667, stem cell growth factor project, primary screen (AID 1064); details: higher = more signal;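 also: measures binding of the biotinylated anti-FSTL3 antibody to printed compounds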
[2] = binders from COS7 lysate, DM2A8 probe, primary screen, torsin A project, cell lysate, small-molecule microarray, fluorescence 635/667 (AID 1065); details: higher = more signal, COS7 lysate expressing mutant human TOR1A
[3] = small molecules captured by biotinylated probe aFGF2 – biochemical, small-molecule microarray, fluorescence 635/667, stem cell growth factor project, primary screen (AID 1067); details: higher = more signal;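 also: measures binding of biotinylated aFGF2 protein to printed compounds on slides; z-score merges feature fluorescence and signal-to-noise across triplicate slides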
[4] = small molecules captured by biotinylated probe aFGF10 – biochemical, small-molecule microarray, fluorescence 635/667, stem cell growth factor project, primary screen (AID 1071); details: higher = more signal;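 also: score merges 667 nm spot intensity and signal to noise from triplicate slides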
[5] = target: Neurogenic locus notch homolog protein 2 (Homo sapiens) (UniProt Q04721); experiment: small molecules binding Notch2 protein – biochemical, small-molecule microarray, 635 nm fluorescence, stem cell growth factors, primary screen (AID 1073); details: higher = more signal
[6] = target: Pro-neuregulin-1, membrane-bound isoform (Homo sapiens) (UniProt Q02297); experiment: small molecules binding neuregulin-1 protein – biochemical, small-molecule microarray, fluorescence 635/667, psychiatric disease protein project, primary screen (AID 1075); details: NRG1 binding, 635 nm fluorescence, higher = more signal;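 also: score combines 667 nm spot fluorescence with signal to noise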
[7] = tested on: Neuregulin-1 EGF-like domain; experiment: small molecules binding NRG1 EGF domain – biochemical, small-molecule microarray, 635 nm fluorescence, primary screen (AID 1081); details: higher = more signal;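 also: binding of the protein to compounds printed on small-molecule microarray slides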
[8] = FRG1 expression reporter modulators in myotubes – cell-based, C2C12 myotubes, firefly/Renilla luciferase, luminescence, FRG1 inhibition for FSHD, primary screen (AID 1084); details: FRG1 promoter luciferase, higher = more signal, called active from +8 up or from −8 down
[9] = small molecules captured by biotinylated probe aFST – biochemical, small-molecule microarray, fluorescence 635/667, stem cell growth factor project, primary screen (AID 1086); details: higher = more signal;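 also: score merges 667 nm fluorescence with signal-to-noise of each printed compound spot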
[10] = binders of probe aHhip on microarray, primary screen, stem cell growth factor project, biochemical, small-molecule microarray, fluorescence 635/667 (AID 1087); details: higher = more signal;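 also: score merges spot fluorescence at 667nm with spot signal to noise ratio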
[11] = tested on: PRMT1 (protein arginine N-methyltransferase 1); experiment: small molecules binding arginine methyltransferase PRMT1 – biochemical, small-molecule microarray, 635 nm fluorescence, primary screen (AID 1088); details: higher = more signal;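 also: binding of Prmt1 protein to compounds spotted on small-molecule microarray slides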
[12] = growth effects on S. cerevisiae YJM789 – YJM789 clinical isolate, OD600, 24 h, basal, primary screen (AID 1089); details: higher = more signal, called active from +8 up or from −8 down;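 also: growth of clinical yeast isolate S. cerevisiae YJM 789 seeded 1000 cells per well; test concentration not given here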
[13] = S. pombe growth modifiers, basal conditions – strain 972, OD600, 24 h, no modulator, primary screen (AID 1090);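 also: basal condition with compound alone and no growth modifier present; test concentration not given here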; details: S. pombe 972 growth, higher = more signal, called active from +8 up or from −8 down
[14] = budding yeast growth modifiers under rapamycin – strain BY4716, OD600, 96 h, primary screen (AID 1091); also: test concentration not given here; details: S. cerevisiae BY4716 + rapamycin, higher = more signal, called active from +8 up or from −8 down
[15] = target: Torsin-1A-interacting protein 2 (Homo sapiens) (UniProt Q8NFQ8); experiment: small molecules binding lysate-expressed LULL1 – cell lysate, human LULL1 lysate, 635/667 nm fluorescence, primary screen (AID 1092); details: small-molecule microarray, hLULL1 lysate binding, 635 nm fluorescence; higher = more signal;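 also: probe is lysate of COS7 cells overexpressing human LULL1; score merges per-feature 667 nm fluorescence with signal-to-noise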
[16] = optical density change of DRC41 E. coli – strain DRC41, OD650, 24 h, E. coli filamentation project, primary screen (AID 1093);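 also: MC1000 strain lacking acrAB efflux and sulA so SOS filamentation is blocked; test concentration not given here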; details: E. coli DRC41 growth, higher = more signal, called active from +8 up or from −8 down
[17] = probe aLefty2 binding to arrayed compounds – biochemical, biotinylated probe, 635/667 nm fluorescence, primary screen (AID 1094); details: small-molecule microarray, higher = more signal;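 also: score merges spot fluorescence near 667 nm with spot signal-to-noise ratio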
[18] = tested on: Noggin (protein binding on small-molecule microarray); experiment: small molecules binding Noggin protein – biochemical, 635/667 nm fluorescence, primary screen (AID 1095); details: 635 nm fluorescence, higher = more signal;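 also: score merges 667 nm feature fluorescence with signal to noise over triplicate slides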
[19] = target: Neurogenic locus notch homolog protein 3 (Homo sapiens) (UniProt Q9UM47); experiment: small molecules binding NOTCH3 protein – biochemical, 635/667 nm fluorescence, primary screen (AID 1096); details: small-molecule microarray, 635 nm fluorescence, higher = more signal
[20] = probe aEGFR binding to arrayed compounds – biochemical, biotinylated probe, 635/667 nm fluorescence, primary screen (AID 1097); details: small-molecule microarray, higher = more signal;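 also: probe is a biotinylated anti-EGFR antibody binding compounds printed on slides; score combines fluorescence near 667 nm and signal to noise of each spot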

Chain of Torsin-1A-interacting protein 2 (Homo sapiens) (Q8NFQ8 whole entry, looked up): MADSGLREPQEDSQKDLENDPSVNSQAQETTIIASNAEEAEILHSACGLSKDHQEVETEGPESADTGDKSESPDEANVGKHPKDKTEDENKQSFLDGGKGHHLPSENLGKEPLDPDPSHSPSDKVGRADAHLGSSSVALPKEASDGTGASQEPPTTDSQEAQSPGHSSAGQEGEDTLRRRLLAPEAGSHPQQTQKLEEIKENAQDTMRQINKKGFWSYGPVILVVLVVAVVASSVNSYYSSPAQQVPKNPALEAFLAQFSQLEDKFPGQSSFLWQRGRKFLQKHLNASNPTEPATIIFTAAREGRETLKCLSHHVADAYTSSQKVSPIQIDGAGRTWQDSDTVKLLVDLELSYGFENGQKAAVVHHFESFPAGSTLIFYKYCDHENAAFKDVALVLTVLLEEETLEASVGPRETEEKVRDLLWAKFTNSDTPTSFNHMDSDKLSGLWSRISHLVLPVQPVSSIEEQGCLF
Chain of Pro-neuregulin-1, membrane-bound isoform (Homo sapiens) (Q02297 whole entry, looked up, the tested form may be a part, canonical isoform): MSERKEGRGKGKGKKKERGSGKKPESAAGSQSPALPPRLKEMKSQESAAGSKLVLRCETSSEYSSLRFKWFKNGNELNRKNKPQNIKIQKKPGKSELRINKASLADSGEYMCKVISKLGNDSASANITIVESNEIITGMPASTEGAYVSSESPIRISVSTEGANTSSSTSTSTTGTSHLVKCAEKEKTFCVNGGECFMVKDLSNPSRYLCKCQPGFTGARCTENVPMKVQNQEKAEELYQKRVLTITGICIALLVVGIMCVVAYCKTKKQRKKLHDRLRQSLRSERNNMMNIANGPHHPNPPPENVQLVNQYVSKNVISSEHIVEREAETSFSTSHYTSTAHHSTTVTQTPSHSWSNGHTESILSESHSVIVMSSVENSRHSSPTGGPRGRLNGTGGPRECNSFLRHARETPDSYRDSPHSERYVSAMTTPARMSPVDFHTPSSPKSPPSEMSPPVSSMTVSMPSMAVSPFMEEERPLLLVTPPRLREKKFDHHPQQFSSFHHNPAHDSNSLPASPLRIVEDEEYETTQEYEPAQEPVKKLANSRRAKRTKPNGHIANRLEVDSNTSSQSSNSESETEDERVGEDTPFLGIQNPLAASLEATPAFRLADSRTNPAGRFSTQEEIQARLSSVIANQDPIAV
Chain of Neurogenic locus notch homolog protein 2 (Homo sapiens) (Q04721 whole entry, looked up, canonical isoform): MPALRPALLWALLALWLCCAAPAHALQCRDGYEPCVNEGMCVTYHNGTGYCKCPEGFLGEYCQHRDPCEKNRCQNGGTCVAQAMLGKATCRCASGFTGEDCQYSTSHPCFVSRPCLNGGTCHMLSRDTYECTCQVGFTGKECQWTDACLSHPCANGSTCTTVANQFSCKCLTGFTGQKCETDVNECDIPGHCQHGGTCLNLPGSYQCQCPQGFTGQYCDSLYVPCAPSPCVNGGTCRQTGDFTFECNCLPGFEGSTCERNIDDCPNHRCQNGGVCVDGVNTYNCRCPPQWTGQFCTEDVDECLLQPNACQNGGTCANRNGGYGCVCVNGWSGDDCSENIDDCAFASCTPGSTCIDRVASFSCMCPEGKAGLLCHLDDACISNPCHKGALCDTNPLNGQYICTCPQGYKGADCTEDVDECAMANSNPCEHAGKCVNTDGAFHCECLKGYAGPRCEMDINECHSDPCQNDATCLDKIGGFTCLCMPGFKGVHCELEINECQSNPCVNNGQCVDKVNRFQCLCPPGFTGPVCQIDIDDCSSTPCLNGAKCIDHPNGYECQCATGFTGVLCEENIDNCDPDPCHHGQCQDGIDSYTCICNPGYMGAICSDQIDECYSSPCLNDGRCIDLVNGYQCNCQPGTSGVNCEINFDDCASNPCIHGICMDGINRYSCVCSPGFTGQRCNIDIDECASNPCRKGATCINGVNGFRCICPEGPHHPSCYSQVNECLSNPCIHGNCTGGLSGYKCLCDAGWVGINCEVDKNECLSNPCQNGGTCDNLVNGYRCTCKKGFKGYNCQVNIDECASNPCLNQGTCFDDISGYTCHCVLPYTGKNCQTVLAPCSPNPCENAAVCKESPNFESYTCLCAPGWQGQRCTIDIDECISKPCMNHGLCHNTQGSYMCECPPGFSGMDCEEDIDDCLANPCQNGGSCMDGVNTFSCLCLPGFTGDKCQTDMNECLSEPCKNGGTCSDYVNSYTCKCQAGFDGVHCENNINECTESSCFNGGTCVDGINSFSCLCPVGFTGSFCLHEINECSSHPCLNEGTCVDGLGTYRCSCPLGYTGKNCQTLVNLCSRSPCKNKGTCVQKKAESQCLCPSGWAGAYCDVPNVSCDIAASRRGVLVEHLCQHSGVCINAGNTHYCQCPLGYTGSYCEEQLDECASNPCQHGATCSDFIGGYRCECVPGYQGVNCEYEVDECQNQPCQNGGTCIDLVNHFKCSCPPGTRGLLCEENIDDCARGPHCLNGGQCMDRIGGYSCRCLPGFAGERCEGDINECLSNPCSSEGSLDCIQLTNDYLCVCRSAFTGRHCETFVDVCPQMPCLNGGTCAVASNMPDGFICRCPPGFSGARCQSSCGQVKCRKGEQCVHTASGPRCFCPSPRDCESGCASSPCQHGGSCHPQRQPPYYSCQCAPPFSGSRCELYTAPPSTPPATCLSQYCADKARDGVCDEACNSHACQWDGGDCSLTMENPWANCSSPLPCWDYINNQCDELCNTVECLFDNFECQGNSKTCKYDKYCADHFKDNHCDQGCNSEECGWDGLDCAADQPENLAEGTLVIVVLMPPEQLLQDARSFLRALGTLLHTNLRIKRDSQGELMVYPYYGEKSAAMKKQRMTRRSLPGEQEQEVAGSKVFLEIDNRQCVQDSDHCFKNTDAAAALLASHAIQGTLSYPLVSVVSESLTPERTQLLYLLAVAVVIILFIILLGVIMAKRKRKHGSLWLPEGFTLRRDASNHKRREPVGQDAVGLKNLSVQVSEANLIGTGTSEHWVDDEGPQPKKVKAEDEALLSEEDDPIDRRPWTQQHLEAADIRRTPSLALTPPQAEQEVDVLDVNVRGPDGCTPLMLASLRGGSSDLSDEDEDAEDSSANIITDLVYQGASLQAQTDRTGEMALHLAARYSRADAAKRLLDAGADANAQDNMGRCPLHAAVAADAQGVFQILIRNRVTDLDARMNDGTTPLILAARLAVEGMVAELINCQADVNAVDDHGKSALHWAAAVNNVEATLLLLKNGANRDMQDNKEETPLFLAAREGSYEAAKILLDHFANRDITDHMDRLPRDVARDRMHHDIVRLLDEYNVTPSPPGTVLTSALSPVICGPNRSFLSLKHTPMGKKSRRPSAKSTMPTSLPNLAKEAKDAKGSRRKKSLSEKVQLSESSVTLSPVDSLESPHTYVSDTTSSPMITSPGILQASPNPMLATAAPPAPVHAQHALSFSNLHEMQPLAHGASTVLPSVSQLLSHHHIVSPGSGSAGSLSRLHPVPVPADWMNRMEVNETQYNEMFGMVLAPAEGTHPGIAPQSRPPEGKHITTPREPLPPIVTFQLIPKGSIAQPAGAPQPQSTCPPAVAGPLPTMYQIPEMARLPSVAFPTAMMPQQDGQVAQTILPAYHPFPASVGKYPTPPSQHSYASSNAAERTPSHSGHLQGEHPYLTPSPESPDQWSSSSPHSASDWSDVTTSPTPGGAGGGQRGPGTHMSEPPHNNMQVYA

SMILES | composite z-score [1] | composite z-score [2] | composite z-score [3] | composite z-score [4] | composite z-score [5] | composite z-score [6] | composite z-score [7] | z-score [8] | composite z-score [9] | composite z-score [10] | composite z-score [11] | z-score [12] | z-score [13] | z-score [14] | composite z-score [15] | z-score [16] | composite z-score [17] | composite z-score [18] | composite z-score [19] | composite z-score [20]
CCCC[C@H]1C[C@@H]1[C@@H]1N(C(C)=O)[C@H](c2cccc(OC)c2)CC12CC2 | 0.116 | -0.303 | -0.0235 | 0.186 | 0.798 | -0.106 | -0.175 | 1.8 (inactive) | 0.657 | -0.0645 | -0.383 | -0.872 (inactive) | -8.39 (active) | -1.82 (inactive) | 0.755 | -0.563 (inactive) | 0.116 | -0.502 | -0.27 | 0.0192
C=CCOC(=O)[C@H]1[C@@H]2C(=O)O[C@@H](c3ccccc3)[C@@H](c3ccccc3)N2[C@@H](c2ccc(OCCOC(=O)[C@@H]3C[C@@H]4C(=O)N[C@@H](CCCCNC(C)=O)C(=O)N4[C@@H]3c3cccc(OCCO)c3)cc2)[C@]12C(=O)Nc1ccccc12 | 0.125 | 1.67 | -0.024 | 0.489 | 0.717 | 1.19 | 1.3 | 1.26 (inactive) | 0.324 | -0.0994 | 1.54 | 0.591 (inactive) | 0.633 (inactive) | 2.18 (inactive) | 2.36 | -0.471 (inactive) | 0.0636 | 1.34 | 1.06 | -0.0103
CCCCC(O)C1C=CC2C(=O)N(c3ccccc3)C(=O)C2N1Nc1ccccc1 (stereo not given) | 0.436 | -0.572 | -0.0414 | 0.43 | 1.2 | 1.62 | 1.12 | 0.0165 (inactive) | 0.545 | -0.137 | 0.24 | 0.102 (inactive) | -1.32 (inactive) | 1.77 (inactive) | 2.93 | -0.193 (inactive) | -0.0355 | -0.422 | 0.452 | -0.153
[N-]=[N+]=Nc1ccccc1[C@@H]1OC(c2ccc(OCCCO)cc2)=N[C@]1(CCS(=O)(=O)c1ccccc1)C(=O)NCC(O)CO (stereo not given in full) | 0.158 | 0.372 | -0.0125 | 0.0835 | 0.209 | 1.05 | 1.21 | -0.463 (inactive) | 0.283 | 0.0401 | 0.856 | 0.678 (inactive) | 0.636 (inactive) | 0.347 (inactive) | 3.1 | 0.679 (inactive) | -0.116 | 0.351 | 0.0354 | -0.147
CC(C)=CCCC(C)=CC(O)C1C=CC2C(=O)NC(=O)C2N1Nc1ccc(Cl)cc1Cl (stereo not given) | 0.235 | 0.401 | 0.234 | 0.214 | 0.933 | 1.86 | 0.915 | 1.89 (inactive) | 0.901 | 0.0373 | 0.258 | -0.835 (inactive) | -4.51 (inactive) | 0.279 (inactive) | 2.31 | -2.06 (inactive) | 0.17 | -0.218 | 0.845 | -0.0904
CC(C)N1C(=O)C[C@@](C(=O)NCCN2CCOCC2)(c2ccc([N+](=O)[O-])cc2)[C@H]1c1ccc(CO)cc1 | 0.489 | -0.32 | -0.21 | -0.692 | -0.575 | 0.543 | 0.851 | 1.08 (inactive) | -1.1 | -0.0708 | 0.266 | -1.77 (inactive) | -0.274 (inactive) | -1.76 (inactive) | 3.61 | 0.214 (inactive) | -0.001 | 0.193 | -0.958 | -0.228
NC(=O)NCC#Cc1ccc2c(c1)[C@]1(C(=O)N2)[C@H](c2ccc(OCCO)cc2)N2[C@H](c3ccccc3)[C@H](c3ccccc3)OC(=O)[C@H]2[C@@H]1C(=O)NC[C@H](O)c1ccccc1 | -0.142 | -0.329 | -0.0586 | 0.029 | 0.322 | 0.577 | -0.164 | -0.0847 (inactive) | 0.103 | -0.134 | 0.26 | 2.87 (inactive) | 1.98 (inactive) | 3.9 (inactive) | 0.741 | 2.55 (inactive) | 0.0041 | 0.565 | -0.311 | -0.141
C=C(CCCC)C(=O)CC[C@H](OC(=O)c1ccccc1-c1ccccc1C(=O)O)c1ccc(OCCO)cc1 | -0.441 | 1.06 | -0.0876 | 0.315 | -0.181 | 1.13 | 1.19 | -0.62 (inactive) | 0.393 | -0.236 | 0.636 | -0.338 (inactive) | -1.48 (inactive) | -1.88 (inactive) | 1.65 | 0.836 (inactive) | -0.0563 | 1.43 | 0.171 | -0.0197
CCOC(=O)C1=CCC(c2cc3ccccc3[nH]2)N(CCN2CC(C(=O)OCC)=CCC2c2cc3ccccc3[nH]2)C1 (stereo not given) | -0.0107 | -0.75 | -0.0216 | 0.433 | 1.06 | 1.82 | 1.32 | 2.57 (inactive) | 0.74 | -0.361 | 1.4 | -1.61 (inactive) | 0.97 (inactive) | -0.34 (inactive) | 3.38 | 0.053 (inactive) | 0.0094 | 0.38 | 0.862 | -0.0084
